# Values joined by “and” are separate entries in the source; they are usually repeats but may differ in a detail not shown here. Identical values can stand only once. In all, about 310,000 compounds went through this assay and about 1,000 (0.32%) were called active. Not all results are given here. Results with a measured potency or affinity are listed apart. Values without a mark were called inactive. The rule behind the calls is not given here.
# Experiment: Inhibition of PhoP regulon, Salmonella typhi GFP reporter cells, confirmation, 4 h (AID 1850);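 note: 0% = induced wells with vehicle and 100% = uninduced wells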
# Details: Salmonella Typhi PhoP-promoter GFP reporter, fluorescence, at 50 µM, active compounds read high
row,Structure (SMILES),inhibition
1,Cc1cc(C(=O)COC(=O)c2nc3nccc(C)n3n2)c(C)n1CC1CCCO1 (stereo not drawn),-1.82%
2,COCCn1c(CCC(=O)O)ccc1-c1cccs1,3.14%
3,O=C(O)c1ccccc1-n1c(-c2ccccc2)cc2c1CCCC2=O,-1.82%
4,CC(C)CC1Nc2ccc(C(=O)NCc3ccc4c(c3)OCO4)cc2NC1=O (stereo not drawn),1.92%
5,Cc1nccn1Cc1ccccc1,9.82%
6,COc1ccc(Cl)cc1NC(=S)NCCc1ccc(S(N)(=O)=O)cc1,1.57%
7,CN(Cc1ccccc1)C(=O)c1cccnc1,-2.03%
8,CCOC(=O)c1ccc(NC(=O)c2cn(-c3ccccc3)nc2-c2ccncc2)cc1,3.68%
9,CN(C)[C@@H]1C(=O)C(C(N)=O)=C(O)[C@@]2(O)C(=O)C3=C(O)c4c(O)cccc4[C@@](C)(O)[C@H]3[C@H](O)[C@@H]12,5.02%
10,CN(C)[C@@H]1C(=O)C(C(=O)NCN2CCCC2)=C(O)[C@@]2(O)C(=O)C3=C(O)c4c(O)cccc4[C@@](C)(O)C3CC12 (stereo partly drawn),-8.43%
11,CN(C)[C@@H]1C(=O)C(C(N)=O)=C(O)[C@@]2(O)C(=O)C3=C(O)c4c(O)cccc4[C@@](C)(O)[C@H]3C[C@@H]12,-2.82%
12,CN(C)[C@@H]1C(=O)C(C(N)=O)=C(O)[C@@]2(O)C(=O)C3=C(O)c4c(O)ccc(Cl)c4[C@@](C)(O)[C@H]3C[C@@H]12,4.13%
13,COC(=O)C1=C(C)N(Cc2ccco2)C(=O)N[C@H]1c1ccccc1,-5.63%
14,Cc1cccc(OCc2nnc(SCC(=O)c3ccccc3)o2)c1,5.39%
15,O=C(c1ccc(-n2cncn2)c([N+](=O)[O-])c1)N1CCN(S(=O)(=O)c2c(F)cccc2F)CC1,-3.76%
16,O=C(N/N=C/c1cccc(C(F)(F)F)c1)c1ccccc1O,1.04%
17,O=C(Nc1ccccc1F)Oc1cccc(OC(=O)Nc2ccccc2F)c1,5.4%
18,CS(=O)(=O)Nc1ccc(C(=O)Nc2ccc(S(=O)(=O)N3CCCC3)cc2)cc1,-7.4%
19,O=C1Nc2ccc(S(=O)(=O)N3CCCC3)c3cccc1c23,-4.45%
20,CC(=O)c1ccc(N=Nc2ccc(N(C)C)cc2)cc1,6.87%
21,CCN(CC(=O)NCCN1CCOCC1)S(=O)(=O)c1ccc(F)cc1,5.57%
22,C/C(=N\NC(=O)C(O)c1ccccc1)c1ccc(Cl)s1 (stereo not drawn),-5.86%

row,Structure (SMILES),inhibition
1,CN(C)C(=S)NC(=O)c1cccc(Cl)c1,-16.5%
2,O=C(Nc1ccc(C(=O)O)cc1)/C(=C\C=C\c1ccccc1)NC(=O)c1cccc(Br)c1,9.6%
3,O=[N+]([O-])c1ccc(O)c(/C=N/n2cnnc2)c1,16.7%
4,Cc1cc(C)n(/N=C/c2ccccc2O)c(=O)c1,-10.2%
5,Cc1cc(C)n(/N=C/c2c[nH]c3ccccc23)c(=O)c1,2.25%
6,Cc1cc(C)n(/N=C/c2cccc([N+](=O)[O-])c2)c(=O)c1,-0.547%
7,C/C1=C\CCC2C(/C=C(\C)CC1)OC(=O)C2CN1CCCCC1 (stereo not drawn),5.15%
8,CCOc1ccccc1NC(=O)C1CCN(S(=O)(=O)c2cccc3cccnc23)CC1,14.7%
9,CCOC(=O)c1nnn(-c2nonc2-n2cccc2)c1CN1CCCCC1,-6.4%
10,O=C(O)/C=C/c1ccccc1Oc1ccc(Cl)cc1Cl,4.42%
11,Nc1cc(C(=O)O)c(Oc2ccc(Cl)cc2Cl)cc1C(=O)O,-3.01%
12,COc1cc(C)ccc1NC(=O)c1ccc(S(=O)(=O)N2CCOCC2)cc1,-3.12%
13,c1ccc(C(c2ccccc2)N2CCN(Cc3nc(-c4cnccn4)no3)CC2)cc1,-8.94%
14,O=c1c([N+](=O)[O-])c(N2CCCCCC2)c2ccccc2n1-c1ccccc1,4.43%
15,CCn1cc(C(=O)O)c(=O)c2cc(F)c(N3CCN(C(=S)NC(=O)c4ccc(OC)cc4)CC3)cc21,-3.45%
16,CCn1cc(C(=O)O)c(=O)c2cc(F)c(N3CCN(S(=O)(=O)c4ccc(NC(=O)OC)cc4)CC3)cc21,3.45%
17,CCn1cc(C(=O)O)c(=O)c2cc(F)c(N3CCN(S(=O)(=O)c4ccc(Br)cc4)CC3)cc21,2.97%
18,O=C(O)c1cc(CN2CCOCC2)oc1-c1ccccc1,2.28%
19,Cc1ccc(C(=O)C(C)OC(=O)Cn2cnc3c2c(=O)n(C)c(=O)n3C)cc1 (stereo not drawn),2.25%
20,COc1cc(CNc2cccc(C(=O)O)c2)cc(Br)c1OCC(=O)NC(C)(C)C,-9.24%
21,COC(=O)c1cc(CN2CCN(c3ccccc3C)CC2)ccc1O,-3.53%
22,Cc1ccc(-c2cc(=O)c3ccccc3[nH]2)cc1,10.7%

row,Structure (SMILES),inhibition
1,COc1ccc(Cc2nc3ccccc3n2CC(=O)N/N=C/c2ccc(C)cc2O)cc1OC,-7.1%
2,C/C(=N\NC(=S)NCc1ccccc1)c1ccc(Cl)s1,9%
3,Cc1cc(C)n(-c2nncn2/N=C/c2ccccc2F)n1,-6.07%
4,O=C(Nc1ccccc1C(=O)N1CCOCC1)C1CC(=O)N(C2CCCC2)C1 (stereo not drawn),-0.19%
5,COc1ccc([N+](=O)[O-])cc1C(=O)NCCOc1ccc(Cl)cc1,-0.6%
6,CC(NCC(O)COC1CCC(C(C)(C)C)CC1)c1ccccc1 (stereo not drawn),0.36%
7,COc1ccc(C2/C=C\CN(Cc3ccncc3)CC(=O)N2Cc2ccc(F)cc2)cc1 (stereo not drawn),-5.33%
8,COc1ccc(Cl)cc1C(=O)NCC(C)C,-5.89%
9,O=C(CCC(=O)N1CCCCC1)Nc1nnc(C2CCCCC2)s1,8.14%
10,CCCN1C(=O)/C(=C/c2cc(C)n(C)c2C)SC1=Nc1ccc(OC)cc1,0.64%
11,CNC(=O)CC1C(=O)N(c2ccc(Cl)cc2)C(=S)N1CCc1ccc(OC)c(OC)c1 (stereo not drawn),-0.64%
12,O=C(NC1CCCC1)c1ccc(S(=O)(=O)N2CCOCC2)cc1,-6.82%
13,CCCCSCc1nc2ccccn2c1Br,0.1%
14,CCn1cc(C(=O)O)c(=O)c2cc(F)c(N3CCN(S(=O)(=O)c4ccc5c(c4)OCCO5)CC3)cc21,9.21%
15,CCn1cc(C(=O)O)c(=O)c2cc(F)c(N3CCN(C(=S)NC(=O)c4ccc(F)c(F)c4)CC3)cc21,1.24%
16,CCn1cc(C(=O)O)c(=O)c2cc(F)c(N3CCN(C(=S)NC(=O)c4ccc(F)cc4)CC3)cc21,9.94%
17,CCn1cc(C(=O)O)c(=O)c2cnc(N3CCN(C(=S)NC(=O)c4ccc(Br)cc4)CC3)nc21,5.97%
18,CC(=O)N1CCN(c2cc3c(cc2F)c(=O)c(C(=O)O)cn3C2CC2)CC1,0.5%
19,CCCOc1ccc(C(=O)NC(=S)N2CCN(c3cc4c(cc3F)c(=O)c(C(=O)O)cn4CC)CC2)cc1,15.1%
20,COc1ccc(NC(=O)C2CCCN(S(=O)(=O)c3ccccc3)C2)c(OC)c1 (stereo not drawn),0.45%
21,O=C1C2CCCN2C(c2cccnc2)N1c1nccs1 (stereo not drawn),0.12%
22,CCOc1cc(C(=O)Nc2nnc(S(=O)(=O)N3CCOCC3)s2)cc(OCC)c1OCC,-12.6%

row,Structure (SMILES),inhibition
1,CCc1ccc(NC(=O)COC(=O)/C(=C/c2ccccc2OC)c2ccccc2)cc1,-5.82%
2,CCn1c(C)nnc1SCC(=O)Nc1ccc2c(c1)OCCO2,11.2%
3,Cc1onc(-c2ccccc2)c1C(=O)N1CCC(CO)(Cc2ccccc2)CC1,-9.9%
4,CCC(=O)Nc1ccc2c(c1)nc(CCN1CCCCC1)n2C,0.58%
5,NC(=O)c1ncn([C@@H]2O[C@H](CO)[C@@H](O)[C@H]2O)c1O,4.75%
6,Nc1nc(F)nc2c1ncn2[C@@H]1O[C@H](CO)[C@@H](O)[C@@H]1O,-2.76%
7,Nc1ccn([C@@H]2O[C@H](CO)[C@@H](O)[C@@H]2O)c(=O)n1,1.39% and -1.71%
8,Nc1nc(Cl)nc2c1ncn2[C@@H]1O[C@H](CO)[C@@H](O)[C@H]1O,19.8% and 8.46%
9,Nc1ccn([C@@H]2O[C@H](CO)[C@@H](O)C2O)c(=O)n1 (stereo partly drawn),6.26%
10,Nc1cnn(C2OC(CO)C(O)C2O)c(=O)n1 (stereo not drawn),2.98%
11,Cc1ccc(Cn2nnnc2CN2CCC(n3nnc4cc(C)ccc43)CC2)cc1,-8.85%
12,CCOC(=O)c1ccc(CNC(=O)c2n[nH]c(=O)c3ccccc23)o1,-3.19%
13,O=C(Nc1cccc(-c2nc3ccccc3s2)c1)c1ccc2c(c1)OCO2,-3.82%
14,COc1ccc(N=C2SCC(c3ccc([N+](=O)[O-])cc3)=NN2CCO)cc1,7.19%
15,O=C(CN1CCN(S(=O)(=O)c2ccc(Br)cc2)CC1)N/N=C/c1ccco1,-9.02%
16,O=C(O)COCC(=O)N1CCN(c2cc(C(F)(F)F)nc3ccccc23)CC1,1.72%
17,CC(=O)NCCC(=O)Nc1nc2c(ccc3ccccc32)s1,9.9%
18,O=C(N/C(=C/c1ccco1)C(=O)N1CCCCCC1)c1ccccc1,2.51%
19,O=C1c2ccccc2C(=O)N1CCCc1c[nH]c2ccccc12,-2.4%
20,O=C(NCc1cccc(C(F)(F)F)c1)C1CCCN(c2cnccn2)C1 (stereo not drawn),3.94%
21,Cc1ccc2c(c1)[nH]c1c(N3CCN(Cc4ccccc4)CC3)ncnc12,6.98%
22,Cc1ccc2[nH]c3c(N4CCN(Cc5ccccc5)CC4)ncnc3c2c1,11.1%

# Reference: PubChem BioAssay AID1850 (Southern Research Specialized Biocontainment Screening …, 2009)
